From PubChem BioAssay (EPA / NIEHS)
Calls of active or inactive are those of the source. Rule for the calls: active = hit-call score of the fitted dose curve at least 0.9, where 1 is the maximum; inactive = score below 0.9.

What was measured:
[1] = ATG_CMV_CIS: Attagene CIS-FACTORIAL HepG2 Assay for human CMV (Internal Marker) (AID 2282928); conditions: HepG2 CMV promoter reporter, transcription factor profiling; actives raise or lower the signal;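 note: endpoint acts as a background internal control marker rather than a target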
How it was run: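 Fluorescence intensity of RT-PCR-derived reporter fragments, resolved by capillary electrophoresis, gives the signal. HepG2 liver cells bearing transfected cis-element reporters were treated 24 h; activity in either direction was fit relative to DMSO-treated controls.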

[2] = ATG_DR4_LXR_CIS: Attagene CIS-FACTORIAL HepG2 Assay for human Liver X Receptor (LXR), DR4 submotif (AID 2282929); conditions: HepG2 Attagene DR4 cis-reporter, mRNA transcription; actives raise or lower the signal
How it was run: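 Total RNA from 24 h-treated, MRTU-transfected HepG2 cells underwent reverse transcription, PCR, fluorescent primer extension and restriction digestion before capillary electrophoresis. Both increases and decreases in reporter signal were fitted against DMSO.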

[3] = ATG_AP_1_CIS: Attagene CIS-FACTORIAL HepG2 Assay for human Activator Protein 1 (AP-1) (AID 2282931); conditions: HepG2 Attagene cis-factorial AP-1 reporter mRNA; actives raise or lower the signal
How it was run: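 HepG2, transient cis-reporter transfection; 24 h; readout RT-PCR/CE fluorescence; DMSO baseline, gain and loss fitted.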

[4] = target: Transcription factor E2F1 (Homo sapiens) (UniProt Q01094); assay: ATG_E2F_CIS: Attagene CIS-FACTORIAL HepG2 Assay for human E2F Transcription Factor 1 (AID 2282935); conditions: HepG2 Attagene cis-reporter, E2F reporter RNA transcripts; actives raise or lower the signal
Chain of Transcription factor E2F1 (Homo sapiens) (Q01094 whole entry, looked up): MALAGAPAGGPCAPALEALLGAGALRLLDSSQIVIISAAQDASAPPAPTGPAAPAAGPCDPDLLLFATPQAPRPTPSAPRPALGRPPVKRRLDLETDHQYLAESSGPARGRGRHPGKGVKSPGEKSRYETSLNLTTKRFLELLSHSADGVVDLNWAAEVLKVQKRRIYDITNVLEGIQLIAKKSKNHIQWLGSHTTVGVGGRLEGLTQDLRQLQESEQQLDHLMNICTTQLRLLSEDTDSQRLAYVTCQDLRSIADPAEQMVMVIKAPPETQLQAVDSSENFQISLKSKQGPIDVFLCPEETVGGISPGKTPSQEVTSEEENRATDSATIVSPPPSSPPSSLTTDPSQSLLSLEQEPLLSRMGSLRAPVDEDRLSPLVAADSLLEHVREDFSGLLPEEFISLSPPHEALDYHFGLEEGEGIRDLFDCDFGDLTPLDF
How it was run: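 Fluorescent RT-PCR products, digested with HpaI for 2 h at 37 C, are separated by capillary electrophoresis. Source RNA comes from transfected HepG2 cultures treated for 24 h.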

[5] = ATG_E_Box_CIS: Attagene CIS-FACTORIAL HepG2 Assay for human Enhancer Box (E-box) (AID 2282936); conditions: HepG2 E-box cis-reporter transcription, actives raise or lower the signal
How it was run: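 Fluorescent reporter fragments separated by capillary electrophoresis gave the signal; mRNA came from HepG2 cells transfected with cis-element reporters and treated 24 h. Curves fitted bidirectionally relative to DMSO controls.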

[6] = ATG_M_19_CIS: Attagene CIS-FACTORIAL HepG2 Assay for M19 Transcription Factor (Internal Marker) (AID 2282939); conditions: HepG2 Attagene CIS-FACTORIAL M19 internal marker reporter; actives raise or lower the signal
How it was run: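 HepG2 cells transiently transfected with cis-regulated multiplexed reporter units, dosed 24 h. Reporter mRNA quantified by RT-PCR and capillary electrophoresis; internal background marker fitted bidirectionally versus DMSO.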

[7] = ATG_FoxO_CIS: Attagene CIS-FACTORIAL HepG2 Assay for human Forkhead box O (FoxO) (AID 2282943); conditions: HepG2 Attagene cis-reporter, FoxO element, mRNA; actives raise or lower the signal
How it was run: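 Human hepatoma HepG2 cells carry transiently introduced reporter transcription units controlled by cis promoter elements. Chemical treatment lasted 24 h, and mRNA signal was compared with DMSO.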

[8] = ATG_GATA_CIS: Attagene CIS-FACTORIAL HepG2 Assay for human GATA Binding Protein (AID 2282944); conditions: HepG2 GATA cis-element reporter, Attagene multiplex mRNA; actives raise or lower the signal
How it was run: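 HepG2 cells transiently transfected with multiplexed cis-element reporter units measure endogenous GATA activity; after 24 h compound exposure, reporter mRNA quantified by RT-PCR and capillary electrophoresis. Changes fitted in both directions vs DMSO.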

[9] = ATG_GLI_CIS: Attagene CIS-FACTORIAL HepG2 Assay for human Zinc Finger Protein GLI1 (AID 2282945); conditions: HepG2, Attagene cis-factorial reporter mRNA, GLI element; actives raise or lower the signal
How it was run: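 Bidirectional curve fits relative to DMSO, using reporter mRNA levels from RT-PCR plus capillary electrophoresis. Cells were HepG2 transiently carrying cis-regulated reporter constructs, harvested 24 h after dosing.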

[10] = ATG_M_32_CIS: Attagene CIS-FACTORIAL HepG2 Assay for M32 Transcription Factor (Internal Marker) (AID 2282949); conditions: HepG2 Attagene cis-factorial M32 reporter, mRNA; actives raise or lower the signal;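 note: background control marker of the multiplexed CIS panel rather than a real target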
How it was run: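 Using DMSO as baseline, bidirectional curve fits were applied to reporter mRNA signals. These came from transiently transfected HepG2 cells exposed for 24 h, with RNA analysed by RT-PCR, FAM primer extension, HpaI digestion and CE.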

[11] = ATG_M_06_CIS: Attagene CIS-FACTORIAL HepG2 Assay for M06 Transcription Factor (Internal Marker) (AID 2282950); conditions: HepG2 Attagene CIS-FACTORIAL M06 internal marker reporter; actives raise or lower the signal
How it was run: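 Internal background marker within multiplexed cis-reporter HepG2 system. Cells transiently transfected, dosed 24 h; reporter mRNA measured by RT-PCR, HpaI digestion and capillary electrophoresis. Bidirectional fit relative to DMSO.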

[12] = target: Paired box protein Pax-6 (Homo sapiens) (UniProt P26367); assay: ATG_Pax6_CIS: Attagene CIS-FACTORIAL HepG2 Assay for human Paired Box 6 (PAX6) (AID 2282956); conditions: HepG2 CIS-FACTORIAL PAX6 reporter transcription, RNA readout; actives raise or lower the signal
Chain of Paired box protein Pax-6 (Homo sapiens) (P26367 whole entry, looked up): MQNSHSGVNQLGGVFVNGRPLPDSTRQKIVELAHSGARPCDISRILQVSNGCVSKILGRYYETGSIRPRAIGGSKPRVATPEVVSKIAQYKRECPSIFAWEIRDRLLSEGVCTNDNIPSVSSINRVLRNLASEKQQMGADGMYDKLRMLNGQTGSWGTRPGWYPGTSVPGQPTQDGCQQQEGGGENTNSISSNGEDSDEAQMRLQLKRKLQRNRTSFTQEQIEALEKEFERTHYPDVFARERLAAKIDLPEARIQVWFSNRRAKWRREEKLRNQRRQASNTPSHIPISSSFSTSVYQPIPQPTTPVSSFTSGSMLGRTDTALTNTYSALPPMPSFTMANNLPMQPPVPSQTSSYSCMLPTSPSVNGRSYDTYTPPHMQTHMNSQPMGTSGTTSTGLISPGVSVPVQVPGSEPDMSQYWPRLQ
How it was run: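 Values derive from bidirectional curve fitting of reporter mRNA signal relative to DMSO. HepG2 cells bearing transfected cis-regulated MRTUs were exposed for 24 h; transcripts were read by RT-PCR and capillary electrophoresis.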

[13] = ATG_Sox_CIS: Attagene CIS-FACTORIAL HepG2 Assay for human SRY-box transcription factor (SOX) (AID 2282960); conditions: HepG2 Attagene cis-factorial SOX reporter, mRNA; actives raise or lower the signal
How it was run: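 HepG2, cis reporter units, 24 h exposure. Reporter mRNA: RT-PCR → FAM labelling → HpaI → CE fluorescence. Bidirectional fit vs DMSO.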

[14] = target: Signal transducer and activator of transcription 3 (Homo sapiens) (UniProt P40763); assay: ATG_STAT3_CIS: Attagene CIS-FACTORIAL HepG2 Assay for human Signal Transducer and Activator of Transcription 3 (STAT3) (AID 2282963); conditions: HepG2, Attagene cis-factorial STAT3 reporter transcription; actives raise or lower the signal
Chain of Signal transducer and activator of transcription 3 (Homo sapiens) (P40763 whole entry, looked up): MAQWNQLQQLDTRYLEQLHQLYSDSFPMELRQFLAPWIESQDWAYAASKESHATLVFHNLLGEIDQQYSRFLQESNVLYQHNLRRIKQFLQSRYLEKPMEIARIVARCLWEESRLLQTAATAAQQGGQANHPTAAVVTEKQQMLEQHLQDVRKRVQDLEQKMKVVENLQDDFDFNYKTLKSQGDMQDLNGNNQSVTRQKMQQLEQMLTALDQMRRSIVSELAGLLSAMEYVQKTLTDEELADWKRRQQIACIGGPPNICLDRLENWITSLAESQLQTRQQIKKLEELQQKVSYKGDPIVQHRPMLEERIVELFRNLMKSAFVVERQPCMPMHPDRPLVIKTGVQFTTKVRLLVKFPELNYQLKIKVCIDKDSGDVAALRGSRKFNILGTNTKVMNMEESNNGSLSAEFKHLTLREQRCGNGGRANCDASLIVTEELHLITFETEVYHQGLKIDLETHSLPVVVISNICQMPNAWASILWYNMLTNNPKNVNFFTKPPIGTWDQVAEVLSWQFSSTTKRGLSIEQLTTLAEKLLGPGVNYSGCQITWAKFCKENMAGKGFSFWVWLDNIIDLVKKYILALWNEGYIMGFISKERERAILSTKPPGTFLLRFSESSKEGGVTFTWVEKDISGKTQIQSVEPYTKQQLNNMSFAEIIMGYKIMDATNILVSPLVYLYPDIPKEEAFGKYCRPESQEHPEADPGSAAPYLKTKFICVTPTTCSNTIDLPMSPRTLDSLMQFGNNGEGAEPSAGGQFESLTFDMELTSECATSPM
How it was run: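 Cis-factorial format: endogenous transcription factors in HepG2 drive transfected reporter units. After 24 h treatment, reporter RNA was reverse-transcribed, amplified, FAM-labelled and HpaI-digested before CE analysis; activity scored in both directions against DMSO.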

[15] = ATG_TCF_b_cat_CIS: Attagene CIS-FACTORIAL HepG2 Assay for human T-Cell-Factor with beta-catenin (TCF/b-cat) (AID 2282965); conditions: HepG2 TCF/beta-catenin cis-reporter transcription, actives raise or lower the signal
How it was run: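 Measured: reporter mRNA in HepG2 transiently transfected with cis-promoter reporter units, 24 h after chemical addition. Fitting was bidirectional, DMSO as negative control.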

[16] = ATG_TAL_CIS: Attagene CIS-FACTORIAL HepG2 Assay for human TAL Basal Promoter (AID 2282966); conditions: HepG2 Attagene cis-factorial TAL promoter reporter; actives raise or lower the signal;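 note: background control endpoint measuring basal TAL promoter reporter mRNA not a specific factor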
How it was run: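 Basal-promoter background-control endpoint from a multiplexed HepG2 reporter panel. Cells were exposed 24 h, then reporter mRNA was read by RT-PCR/CE fluorescence and fitted in both directions relative to DMSO.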

[17] = ATG_TGFb_CIS: Attagene CIS-FACTORIAL HepG2 Assay for human Transforming Growth Factor (TGF) (AID 2282967); conditions: HepG2 Attagene CIS TGFb reporter, mRNA transcription; actives raise or lower the signal
How it was run: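 HepG2 cells transiently transfected with cis-promoter-driven multiple reporter units measure endogenous TF activity; reporter mRNA quantified at 24 h by RT-PCR, FAM labeling, HpaI digestion and capillary electrophoresis. Bidirectional fit vs DMSO.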

[18] = target: Transcriptional activator Myb (Homo sapiens) (UniProt P10242); assay: ATG_Myb_CIS: Attagene CIS-FACTORIAL HepG2 Assay for human Myeloblastosis (Myb) Proto-Oncogene Transcription Factor (AID 2282986); conditions: HepG2 Attagene CIS-FACTORIAL Myb reporter transcription; actives raise or lower the signal
Chain of Transcriptional activator Myb (Homo sapiens) (P10242 whole entry, looked up): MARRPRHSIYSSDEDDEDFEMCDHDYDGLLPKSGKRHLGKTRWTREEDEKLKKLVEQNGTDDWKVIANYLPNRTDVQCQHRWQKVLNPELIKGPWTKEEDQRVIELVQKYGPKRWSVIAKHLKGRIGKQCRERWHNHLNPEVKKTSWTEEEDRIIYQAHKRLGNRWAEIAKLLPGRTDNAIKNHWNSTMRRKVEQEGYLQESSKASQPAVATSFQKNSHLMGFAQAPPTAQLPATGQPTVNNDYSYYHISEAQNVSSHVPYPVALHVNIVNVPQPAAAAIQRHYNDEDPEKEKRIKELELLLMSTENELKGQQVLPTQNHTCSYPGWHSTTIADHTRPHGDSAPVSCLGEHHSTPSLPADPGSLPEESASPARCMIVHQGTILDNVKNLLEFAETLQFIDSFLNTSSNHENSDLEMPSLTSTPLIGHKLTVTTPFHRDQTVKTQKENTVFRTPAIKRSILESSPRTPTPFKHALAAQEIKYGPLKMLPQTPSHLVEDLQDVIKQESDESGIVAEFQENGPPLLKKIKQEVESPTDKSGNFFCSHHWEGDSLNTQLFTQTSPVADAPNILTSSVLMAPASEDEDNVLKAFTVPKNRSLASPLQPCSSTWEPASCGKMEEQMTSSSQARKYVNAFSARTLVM
How it was run: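 After 24 h of compound dosing, total RNA from transfected HepG2 cells is reverse-transcribed and the reporter sequences amplified, labeled and separated by capillary electrophoresis. Values come from bidirectional fitting against DMSO.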

[19] = target: Myc proto-oncogene protein (Homo sapiens) (UniProt P01106); assay: ATG_Myc_CIS: Attagene CIS-FACTORIAL HepG2 Assay for human Myelocytomatosis (Myc) Proto-Oncogene Transcription Factor (AID 2282990); conditions: HepG2, Attagene cis-reporter transcription factor activity; actives raise or lower the signal
Chain of Myc proto-oncogene protein (Homo sapiens) (P01106 whole entry, looked up): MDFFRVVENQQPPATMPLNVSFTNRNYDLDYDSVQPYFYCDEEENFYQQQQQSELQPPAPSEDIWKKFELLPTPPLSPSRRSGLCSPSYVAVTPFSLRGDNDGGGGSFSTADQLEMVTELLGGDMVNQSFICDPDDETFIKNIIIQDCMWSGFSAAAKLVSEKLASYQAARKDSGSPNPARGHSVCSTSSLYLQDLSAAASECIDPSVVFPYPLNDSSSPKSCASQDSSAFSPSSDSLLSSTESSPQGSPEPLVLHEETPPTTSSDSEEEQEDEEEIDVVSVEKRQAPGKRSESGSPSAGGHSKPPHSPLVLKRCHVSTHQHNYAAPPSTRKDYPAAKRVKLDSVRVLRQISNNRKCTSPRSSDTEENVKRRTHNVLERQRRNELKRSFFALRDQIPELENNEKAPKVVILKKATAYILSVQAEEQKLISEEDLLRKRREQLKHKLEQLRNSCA
How it was run: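 Cells of the HepG2 human liver line bear multiple cis-driven reporter transcription units. Reporter mRNA after 24 h exposure is reverse-transcribed, amplified, labelled and resolved by capillary electrophoresis, with gain- or loss-of-signal fitting relative to DMSO.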

[20] = ATG_Oct_MLP_CIS: Attagene CIS-FACTORIAL HepG2 Assay for human Octamer-Binding Transcription Factor (Oct) (AID 2282993); conditions: HepG2 Attagene cis-factorial Oct reporter, mRNA; actives raise or lower the signal
How it was run: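 HepG2 cells transiently transfected with cis-element-driven reporter transcription units (endogenous TF activity); 24 h compound exposure. Reporter mRNA quantified by RT-PCR, 6-FAM labelling, HpaI digestion and capillary electrophoresis; bidirectional fit versus DMSO baseline.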

Measured: AC50

O=C(C(=O)c1ccccc1)c1ccccc1
inactive: all assays above

Oc1ccc(Cl)cc1C1CCCC1
active: [2] 43.2 µM | [7] 61.3 µM | [8] 33.4 µM | [9] 43.1 µM | [12] 62.4 µM | [13] 37.5 µM | [15] 61.4 µM | [16] 54.9 µM | [19] 16.6 µM | [20] 47.9 µM
inactive: [1] | [3] | [4] | [5] | [6] | [10] | [11] | [14] | [17] | [18]

CCCCOC(=O)COc1ccc(Cl)cc1Cl
inactive: all assays above

Cc1ccccc1S(=O)(=O)O
active: [13] 27 µM
inactive: all other assays above

COC(=O)CCSCCC(=O)OC
inactive: all assays above

CC(C)CC(=O)CC(C)C
inactive: all assays above

O=C(O)c1ccccc1C(=O)O
inactive: all assays above
